Our source for the growth values is PubChem BioAssay (NCI).

Among the test systems are NCI-H23 lung; NCI-H226 lung; NCI-H322M lung; HOP-62 NSCLC; NCI-H460 lung; HOP-92 NSCLC; NCI-H522 lung; A549/ATCC NSCLC; 786-0 renal; COLO 205 colon; DU-145 prostate; K-562 leukemia; MALME-3M melanoma; MDA-MB-231 breast; RXF 393 renal; SF-268 CNS; SF-295 CNS; SF-539 CNS; UACC-257 melanoma; M14 melanoma.
Test in all cases: NCI-60 one-dose screen, 48 h (100 = growth as untreated, 0 = no growth, -100 = all killed)
Conditions in all cases: 10 µM unless noted

Each structure is given as a SMILES string. This is part of a sample that, as a whole, favours compounds with a hit. Of some 83,000 tested, about 20% had one in any assay.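 Percent growth is the endpoint: 0 to 100 indicates growth inhibition (40 means 60% inhibition), 0 means no net growth, and negative values indicate cell death.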 A number with no mark means an inactive call. Calls of active or inactive are those of the source. Rule for the calls: active = growth percent below 10; inactive = the rest.

As to `CCCNC(=O)Oc1ccc(/C(=C(\C)c2ccccc2)c2ccc(OCCN3CCCCC3)cc2)cc1`, the growth is 79.4% in the assay with NCI-H23 lung; 89.5% in the assay on NCI-H226 lung; 83.3% with NCI-H322M lung; 81.9% in the assay with HOP-62 NSCLC; 66.7% with NCI-H460 lung; 80.7% in the assay on HOP-92 NSCLC. In addition, the growth was 103% in the assay with NCI-H522 lung; 62.2% in the assay with A549/ATCC NSCLC; 35.8% with 786-0 renal; 38% with COLO 205 colon; 87.9% in the assay on DU-145 prostate; 10.2% in the assay with K-562 leukemia. Further, the growth in the assay with MALME-3M melanoma was 61.3%; in the assay on MDA-MB-231 breast, 81.9%; in the assay with RXF 393 renal, 64.4%; in the assay on SF-268 CNS, 72.6%; in the assay with SF-295 CNS it was 55%; in the assay with SF-539 CNS, 37.5%. Moreover, the figures for the growth in the assay with UACC-257 melanoma and in the assay on M14 melanoma were -14.1% (active) and 14.1%, respectively.
With `COc1ccc(-c2c(-c3ccccc3)noc2N)cc1OC`, the growth is 105% with NCI-H23 lung; 113% in the assay on NCI-H226 lung; 96.1% in the assay with NCI-H322M lung; 124% with HOP-62 NSCLC; 116% in the assay with NCI-H460 lung; 90.8% in the assay with HOP-92 NSCLC. The growth is 86.1% with NCI-H522 lung; 93.8% in the assay on A549/ATCC NSCLC; 96.4% with 786-0 renal; 118% in the assay with COLO 205 colon; 104% in the assay on DU-145 prostate; 95% in the assay on K-562 leukemia. In addition, the growth in the assay on MALME-3M melanoma is 102%; in the assay with MDA-MB-231 breast it was 120%; with SF-268 CNS it was 107%; in the assay on SF-295 CNS, 103%; in the assay with SF-539 CNS it was 115%; with UACC-257 melanoma, 88.3%.
As for `Cn1c(COC(=O)NCCc2ccccn2)nc2c(N3CCOCC3)nc(Cl)nc21`, the growth in the assay with NCI-H23 lung is 16.9%; in the assay with NCI-H226 lung, 25.2%; with NCI-H322M lung it was 78.9%; in the assay on HOP-62 NSCLC, 42.3%; in the assay with NCI-H460 lung it was 38.3%; in the assay on HOP-92 NSCLC, -29.5% (active). Besides, the growth is -24% (active) in the assay on NCI-H522 lung; 44.2% with A549/ATCC NSCLC; -74.7% (active) in the assay on 786-0 renal; -41.1% (active) in the assay with COLO 205 colon; 8% (active) in the assay with DU-145 prostate; 2.75% (active) in the assay with K-562 leukemia. For the same compound, the growth in the assay with MALME-3M melanoma is -71.2% (active); with MDA-MB-231 breast, -64.5% (active); in the assay with SF-268 CNS, 46%; with SF-295 CNS it was 71.7%; in the assay on SF-539 CNS it was -19.8% (active); with UACC-257 melanoma, 18.1%.
With `CC(=O)N1c2ccccc2NC2=C(C(=O)N(Cc3ccccc3)C2(C)C)C1c1ccco1` (configuration not stated), the growth in the assay with NCI-H23 lung is 20.9%; in the assay with NCI-H226 lung, 65.7%; with NCI-H322M lung, 44.6%; in the assay with HOP-62 NSCLC, 33.1%; with NCI-H460 lung, 4.83% (active); in the assay on HOP-92 NSCLC, 21.1%. Further, the growth in the assay on NCI-H522 lung is 21.8%; in the assay on A549/ATCC NSCLC, 22%; with 786-0 renal it was 21.4%; in the assay with COLO 205 colon it was 16.8%; with DU-145 prostate it was 7.82% (active); in the assay on K-562 leukemia, 12.6%. The growth was 69.9% in the assay with MALME-3M melanoma; 9.25% (active) in the assay on MDA-MB-231 breast; -11.7% (active) with RXF 393 renal; 42.7% with SF-268 CNS; -0.752% (active) with SF-295 CNS; -17.9% (active) in the assay with SF-539 CNS. For the same compound, the growth in the assay on UACC-257 melanoma is 77.6%; in the assay on M14 melanoma, -13.6% (active).
Regarding `O=C(N/N=C/c1ccc(O)c(O)c1)c1sc2ccccc2c1Cl`, the growth in the assay with NCI-H23 lung was 97%; in the assay with NCI-H226 lung, 68.8%; in the assay with NCI-H322M lung, 98.5%; with HOP-62 NSCLC, 81.7%; with NCI-H460 lung, 46%; in the assay with HOP-92 NSCLC, 49.7%. Further, the growth is 95% in the assay on NCI-H522 lung; 96.3% in the assay on A549/ATCC NSCLC; 65.2% in the assay on 786-0 renal; 53.5% in the assay on COLO 205 colon; 108% with DU-145 prostate; 95.9% in the assay with K-562 leukemia. The growth in the assay with MALME-3M melanoma is 96.8%; in the assay on MDA-MB-231 breast, 101%; with SF-268 CNS it was 77.9%; with SF-295 CNS, 114%; with SF-539 CNS, 52.2%; in the assay with UACC-257 melanoma, 111%.
On to `CCn1ccnc1C(=O)/C=C/c1ccc(CC(=O)Nc2ccc(F)cc2)cc1`, for which the growth is 29.2% in the assay with NCI-H23 lung; 87.4% in the assay on NCI-H226 lung; 35.4% with NCI-H322M lung; 8.48% (active) in the assay on HOP-62 NSCLC; 5.47% (active) with NCI-H460 lung; 62.8% in the assay on HOP-92 NSCLC. Further, the growth was 18.2% in the assay on NCI-H522 lung; 32.9% in the assay on A549/ATCC NSCLC; 24.6% in the assay with 786-0 renal; 33.4% with COLO 205 colon; -24.8% (active) with DU-145 prostate; 7.76% (active) with K-562 leukemia. Further, the growth was 92.4% in the assay with MALME-3M melanoma; 25.9% with MDA-MB-231 breast; 26% in the assay on RXF 393 renal; 5% (active) in the assay with SF-268 CNS; 22.2% in the assay on SF-295 CNS; 1.75% (active) in the assay on SF-539 CNS. The growth in the assay on UACC-257 melanoma was 83.5%; in the assay with M14 melanoma, 75.5%.
As to `O=S(=O)(NCCNc1nccc(-c2c(-c3ccc(F)c(O)c3)nc3occn23)n1)c1ccccc1`, the growth in the assay on NCI-H23 lung was 55.1%; with NCI-H226 lung it was 92.1%; in the assay with NCI-H322M lung it was 72.7%; in the assay with HOP-62 NSCLC, 76.9%; in the assay on NCI-H460 lung, 29.7%; with HOP-92 NSCLC, 43.7%. In addition, the growth in the assay with NCI-H522 lung is 55.2%; in the assay with A549/ATCC NSCLC, 45.8%; in the assay on 786-0 renal it was 88.5%; in the assay on COLO 205 colon, 40.6%; in the assay with DU-145 prostate, 57.1%; with K-562 leukemia, 33.6%. Besides, the growth was -0.538% (active) with MALME-3M melanoma; 27.7% with MDA-MB-231 breast; 57% in the assay with SF-268 CNS; 93.3% with SF-295 CNS; 96% with SF-539 CNS; 25% with UACC-257 melanoma.
On to `CN(C)C(C(N)=O)c1ccc(Cl)cc1` (configuration not stated), for which the growth in the assay on NCI-H23 lung is 104%; in the assay with NCI-H226 lung it was 103%; with NCI-H322M lung, 103%; in the assay with HOP-62 NSCLC, 99.6%; in the assay on NCI-H460 lung, 109%; in the assay on HOP-92 NSCLC, 71.4%. Besides, the growth is 96.1% in the assay on NCI-H522 lung; 96.6% in the assay with A549/ATCC NSCLC; 96.1% in the assay with 786-0 renal; 110% with COLO 205 colon; 107% in the assay with DU-145 prostate; 98.8% with K-562 leukemia. Further, the growth is 103% in the assay with MALME-3M melanoma; 98.3% with MDA-MB-231 breast; 118% in the assay on RXF 393 renal; 102% in the assay with SF-268 CNS; 100% with SF-295 CNS; 99.5% with SF-539 CNS. The figures for the growth in the assay on UACC-257 melanoma and in the assay with M14 melanoma were 95.5% and 96.7%, respectively.
